# Laboratory results reported in article PMC12864922, “TDP-43 directly inhibits mRNA accumulation in neurites through modulation of mRNA stability”.
# Over roughly 9,900 sequences, “r (bound/input frequency ratio)” has its median near 0.7; the highest 2% begin near 6.5. This is one part of a sample in which the highest values are shown more often than they occur.
# B1: ENSMUSG00000029028.179|Lrrc47|115:119 (ssRNA)
# RNA: GGGAGUUCUACAGUCCGACGAUCGCUUCGAUAUCCGCAUGCUAACAGAUGCUUCGUGGACUGUGCCUCACACAUGGCCCUGCAGGCUCCAUGUCAGCGUGUCCCACUAUUCAUGUCCCAUCUCUGUGCAUCCUGACUGCGCACAUCCCAUCUCCGCAACACAACGCAUCUGUACCAGCACACAGCUGCCAUCCCUCGAGCCACAGUGCCUGGUCCUAAGGACCCAGCAGCUGCACAGAGGACUUGGUGGCCCCGUGCCUUGCCAUCUGGCUGAGAAGAGAACCAGACCCUCAGCCUUCCCCCUCUCUUGCGGUCGCACUAGUGUGGAAUUCUCGGGUGUCAAGG
# B2: ENSMUSG00000058297.511|Spock2 (ssRNA)
# RNA: GGGAGUUCUACAGUCCGACGAUCGCUUCGAUAUCCGCAUGCUAAGGAGGCAAAGUUGGUGAGAGUCCUGGGACAUCUUACCCCCAGUGUUCCACAGGAGUCGUGACCACGUGUGAUGGGUGGGCACAGGUCUGCCUUGCUCCAGCCCCCUCCCUUGGUUUCUGUUGGUACCCAUUUGGCUUUUAUCUGCUUUCUGCUUCACCACUAAGUGCGUAGGUGGGGUCUUUUGAUAUCGGCUCCCCAAAGCCCAAGCCCACAGCCCUAGGAGAGAACCAGGGGCCCAUCUUUGACACCUGGGCCAUCACUCUUGCGGUCGCACUAGUGUGGAAUUCUCGGGUGUCAAGG
# B3: ENSMUSG00000090935.640|Synj2bp|188:194 (ssRNA)
# RNA: GGGAGUUCUACAGUCCGACGAUCGCUUCGAUAUCCGCAUGCUAAGAAUAAAGUAUUUUCCUAGGACUACAUAGUUGGUAAAAGAGAAUCAUGAUUUAAACUCUGGACUAUGGAUGGCAGUAUCAGUAAUAUUCCCUCAUAGCUAGCAGUCCUCAUGCAAGGUCUCUGAACAAAAGCAACGUAUCACCUGCAAAUGCUUGGGUUUCAUCCCAUUCUUAUGGAGUGAGAUGACACACACCCAGCCAGCAACUCUGUCCUUCUAGGUAACUGGUUCAUGCUGAACCUUGAGAUUCACCACUGUCAGCUCUUGCGGUCGCACUAGUGUGGAAUUCUCGGGUGUCAAGG
# B4: ENSMUSG00000032194.203|Kank2|47:51 (ssRNA)
# RNA: GGGAGUUCUACAGUCCGACGAUCGCUUCGAUAUCCGCAUGCUACUGCACCUUUCUCUAACUGGGGUUCCUUUCUGGCCCCAGGAUCUCACACACGUUCGUGGGGGGAUUUUGUUGUUGUUUCUUUGUUUCUUUUCUUCAUAAAGAAGAAAAAGGAAACAACUUCUAGAUGUGCCUUGCGAUAGGGAGGACUUUGUCCUCUCAAGUCUCCCUGUCGUAUCCAGAUCACAGCUGAACCCACUGGGCCUUGGCGCCAAACCUCAGCAGGGCAGCAUUGAGACUCAUGGACUAAAGGAAAGUGUUCACUCUUGCGGUCGCACUAGUGUGGAAUUCUCGGGUGUCAAGG
# B5: ENSMUSG00000004113.196|Cacna1b (ssRNA)
# RNA: GGGAGUUCUACAGUCCGACGAUCGCUUCGAUAUCCGCAUGCUACUGGCUCCUCUGCUCAACCAAGUGCCUGAUCUCUGGCUCUGAGCAUCGUGGAUGAGGUACGGCCUCAGGAAGCAUCGGGUGGAUUGGGUGGGAGCUGCUCAGAGCAGCACGGGGGCUUGUGUCUUAGGGACAUUGACAGUGUCCAUCAGCAUGUCAGAGAAGCAGCUGUAGUGCCCGUGUUUCUCCCUGAGUCAUGGGUUCUGAAGAAGCCAGAGCGGCACAAUGCGUGCUUGCAUGAGGCACUUUCAGCCUUUUUAAAUCUCUUGCGGUCGCACUAGUGUGGAAUUCUCGGGUGUCAAGG
# B6: ENSMUSG00000061578.342|Ksr2 (ssRNA)
# RNA: GGGAGUUCUACAGUCCGACGAUCGCUUCGAUAUCCGCAUGCUAUGCCCUUAAGCUAGGGUCCUUCAAGCAUCCACAGACUUAGAGUGUGGUGGUAACAUGCUUGUAAUCCUGGCACUCUGGAGGCUGAGGCAGGAGGAUAACAAGUCUAGACUAUAUAUGAUUUCUGAGGGUCUGUUAGUGAAUAAGUACCUGGAUGACAUGGGACAAGUCCCAGCCUUCCCUGCUCCUGCGCUGCUCUUCCUCUUAUGGGAUAGGGUCUAGGUCAAAUGUCACCUCUUCACUCUUGCUCUUUCCUGACCUCCCUCUUGCGGUCGCACUAGUGUGGAAUUCUCGGGUGUCAAGG
# B7: ENSMUSG00000028439.70|Fam219a|208:212 (ssRNA)
# RNA: GGGAGUUCUACAGUCCGACGAUCGCUUCGAUAUCCGCAUGCUAAAGGCCAGGAGGCCAAAUGUAAGCGUUGGGUGAAGGGAUCACAGGGCCGGAAGGUUGGCCCCAGCCAGUGAAGCCAUGAAUCCCCCCCAAGCCCGGCUUGGAAAGGAAGGAAAGGGGUUUUGAGAAGAAAAGGAUCCAAGCAAUGGGGGCAGUUCUCACACCUCAGAGCCCCUCUCCCCAAACCCUGUGCCAGCCCAUAUACCUAUUACACAUUUCCCCUCAUCUCCAGAUGGGAAGCCUGGCAGCGCUGUCCAAAGGGACUCUUGCGGUCGCACUAGUGUGGAAUUCUCGGGUGUCAAGG
# B8: ENSMUSG00000031028.483|Tub (ssRNA)
# RNA: GGGAGUUCUACAGUCCGACGAUCGCUUCGAUAUCCGCAUGCUAUGUCAAGGAAGUGUGUUGUCAGUUCACUGGAGGAGGAGCUGAGAUGUGCACCCUUUUAAAUGAACAUGGGGUGGUGAUGGUGCCUUAACAAUCUUGACACUAAGGUGAAGCAAGCAAGUAAGGUGUGUGCCUCUGGGAAGACAGGAGUCGGAAGCCAAGGUGUGUGGCAACAGUCUGGAAGAGAGCUUUUGGUAAUCAUACCGUCUUCAGUGACAAGGCAACAAUGCUGUAAAGUGGGUUUGUUUGGUUUUGUUUUUUCUCUCUUGCGGUCGCACUAGUGUGGAAUUCUCGGGUGUCAAGG
# B9: ENSMUSG00000031028.482|Tub|17:22;129:135;166:172 (ssRNA)
# RNA: GGGAGUUCUACAGUCCGACGAUCGCUUCGAUAUCCGCAUGCUAGGCGACUGUCAAGGAACACACAUGUCAGUUCACUGGAGGAGGAGCUGAGAUGUGCACCCUUUUAAAUGAACAUGGGGUGGUGAUGGUGCCUUAACAAUCUUGACACUAAGGUGAAGCAAGCAAGUAAGCACACACCCUCUGGGAAGACAGGAGUCGGAAGCCAAGCACACACGCAACAGUCUGGAAGAGAGCUUUUGGUAAUCAUACCGUCUUCAGUGACAAGGCAACAAUGCUGUAAAGUGGGUUUGUUUGGUUUUGUUCUCUUGCGGUCGCACUAGUGUGGAAUUCUCGGGUGUCAAGG
# B10: ENSMUSG00000031028.481|Tub (ssRNA)
# RNA: GGGAGUUCUACAGUCCGACGAUCGCUUCGAUAUCCGCAUGCUAUGAGCAGGCGACUGUCAAGGAAGUGUGUUGUCAGUUCACUGGAGGAGGAGCUGAGAUGUGCACCCUUUUAAAUGAACAUGGGGUGGUGAUGGUGCCUUAACAAUCUUGACACUAAGGUGAAGCAAGCAAGUAAGGUGUGUGCCUCUGGGAAGACAGGAGUCGGAAGCCAAGGUGUGUGGCAACAGUCUGGAAGAGAGCUUUUGGUAAUCAUACCGUCUUCAGUGACAAGGCAACAAUGCUGUAAAGUGGGUUUGUUUGGUCUCUUGCGGUCGCACUAGUGUGGAAUUCUCGGGUGUCAAGG
# B11: ENSMUSG00000031028.478|Tub (ssRNA)
# RNA: GGGAGUUCUACAGUCCGACGAUCGCUUCGAUAUCCGCAUGCUACUCUUUCUCCCAUGGUUCUGAGCAGGCGACUGUCAAGGAAGUGUGUUGUCAGUUCACUGGAGGAGGAGCUGAGAUGUGCACCCUUUUAAAUGAACAUGGGGUGGUGAUGGUGCCUUAACAAUCUUGACACUAAGGUGAAGCAAGCAAGUAAGGUGUGUGCCUCUGGGAAGACAGGAGUCGGAAGCCAAGGUGUGUGGCAACAGUCUGGAAGAGAGCUUUUGGUAAUCAUACCGUCUUCAGUGACAAGGCAACAAUGCUGUCUCUUGCGGUCGCACUAGUGUGGAAUUCUCGGGUGUCAAGG
# B12: ENSMUSG00000031028.484|Tub (ssRNA)
# RNA: GGGAGUUCUACAGUCCGACGAUCGCUUCGAUAUCCGCAUGCUAGGAAGUGUGUUGUCAGUUCACUGGAGGAGGAGCUGAGAUGUGCACCCUUUUAAAUGAACAUGGGGUGGUGAUGGUGCCUUAACAAUCUUGACACUAAGGUGAAGCAAGCAAGUAAGGUGUGUGCCUCUGGGAAGACAGGAGUCGGAAGCCAAGGUGUGUGGCAACAGUCUGGAAGAGAGCUUUUGGUAAUCAUACCGUCUUCAGUGACAAGGCAACAAUGCUGUAAAGUGGGUUUGUUUGGUUUUGUUUUUUCUUUCUCUCUCUUGCGGUCGCACUAGUGUGGAAUUCUCGGGUGUCAAGG
# B13: ENSMUSG00000031028.480|Tub (ssRNA)
# RNA: GGGAGUUCUACAGUCCGACGAUCGCUUCGAUAUCCGCAUGCUAUGGUUCUGAGCAGGCGACUGUCAAGGAAGUGUGUUGUCAGUUCACUGGAGGAGGAGCUGAGAUGUGCACCCUUUUAAAUGAACAUGGGGUGGUGAUGGUGCCUUAACAAUCUUGACACUAAGGUGAAGCAAGCAAGUAAGGUGUGUGCCUCUGGGAAGACAGGAGUCGGAAGCCAAGGUGUGUGGCAACAGUCUGGAAGAGAGCUUUUGGUAAUCAUACCGUCUUCAGUGACAAGGCAACAAUGCUGUAAAGUGGGUUUGCUCUUGCGGUCGCACUAGUGUGGAAUUCUCGGGUGUCAAGG
# B14: ENSMUSG00000031028.479|Tub|35:40;147:153;184:190 (ssRNA)
# RNA: GGGAGUUCUACAGUCCGACGAUCGCUUCGAUAUCCGCAUGCUACUCCCAUGGUUCUGAGCAGGCGACUGUCAAGGAACACACAUGUCAGUUCACUGGAGGAGGAGCUGAGAUGUGCACCCUUUUAAAUGAACAUGGGGUGGUGAUGGUGCCUUAACAAUCUUGACACUAAGGUGAAGCAAGCAAGUAAGCACACACCCUCUGGGAAGACAGGAGUCGGAAGCCAAGCACACACGCAACAGUCUGGAAGAGAGCUUUUGGUAAUCAUACCGUCUUCAGUGACAAGGCAACAAUGCUGUAAAGUGCUCUUGCGGUCGCACUAGUGUGGAAUUCUCGGGUGUCAAGG
# B15: ENSMUSG00000031028.482|Tub (ssRNA)
# RNA: GGGAGUUCUACAGUCCGACGAUCGCUUCGAUAUCCGCAUGCUAGGCGACUGUCAAGGAAGUGUGUUGUCAGUUCACUGGAGGAGGAGCUGAGAUGUGCACCCUUUUAAAUGAACAUGGGGUGGUGAUGGUGCCUUAACAAUCUUGACACUAAGGUGAAGCAAGCAAGUAAGGUGUGUGCCUCUGGGAAGACAGGAGUCGGAAGCCAAGGUGUGUGGCAACAGUCUGGAAGAGAGCUUUUGGUAAUCAUACCGUCUUCAGUGACAAGGCAACAAUGCUGUAAAGUGGGUUUGUUUGGUUUUGUUCUCUUGCGGUCGCACUAGUGUGGAAUUCUCGGGUGUCAAGG
# B16: ENSMUSG00000031028.479|Tub (ssRNA)
# RNA: GGGAGUUCUACAGUCCGACGAUCGCUUCGAUAUCCGCAUGCUACUCCCAUGGUUCUGAGCAGGCGACUGUCAAGGAAGUGUGUUGUCAGUUCACUGGAGGAGGAGCUGAGAUGUGCACCCUUUUAAAUGAACAUGGGGUGGUGAUGGUGCCUUAACAAUCUUGACACUAAGGUGAAGCAAGCAAGUAAGGUGUGUGCCUCUGGGAAGACAGGAGUCGGAAGCCAAGGUGUGUGGCAACAGUCUGGAAGAGAGCUUUUGGUAAUCAUACCGUCUUCAGUGACAAGGCAACAAUGCUGUAAAGUGCUCUUGCGGUCGCACUAGUGUGGAAUUCUCGGGUGUCAAGG
# Biological target: TDP-43 (Homo sapiens, UniProt Q13148 1-414)
# Sequence (Q13148 whole entry): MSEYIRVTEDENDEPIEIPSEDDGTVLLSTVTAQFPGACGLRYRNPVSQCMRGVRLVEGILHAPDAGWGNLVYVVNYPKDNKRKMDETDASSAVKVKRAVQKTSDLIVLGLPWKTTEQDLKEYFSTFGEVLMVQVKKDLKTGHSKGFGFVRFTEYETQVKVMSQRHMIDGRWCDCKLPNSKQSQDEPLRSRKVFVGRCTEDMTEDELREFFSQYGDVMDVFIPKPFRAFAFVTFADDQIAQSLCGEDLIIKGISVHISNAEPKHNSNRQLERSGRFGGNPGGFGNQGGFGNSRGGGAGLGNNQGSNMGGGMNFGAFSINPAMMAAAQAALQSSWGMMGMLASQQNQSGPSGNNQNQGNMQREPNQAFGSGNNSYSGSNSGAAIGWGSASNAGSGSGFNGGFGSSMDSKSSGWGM
# Experiment: RNA Bind-n-Seq with designed 260-mer pool; 25 mM Tris-HCl, 150 mM KCl, 3 mM MgCl2, BSA (printed 500 mg/mL), 20 units/mL SUPERase IN; pH not stated; 500 nM RNA pool, 1 h, 4 C; TDP-43 5, 50, 500 nM; high values mean tight binding
# Conditions: protein: recombinant; tags: SBP (GST cleaved off with PreScission; pGEX-GST-SBP)
# In short: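 An in vitro-transcribed pool of 260-nt 3′ UTR oligos (500 nM) was incubated for 1 h at 4 °C with recombinant SBP-tagged TDP-43 at 5, 50 or 500 nM held on streptavidin beads. The buffer contained 25 mM Tris-HCl, 150 mM KCl, 3 mM MgCl2, BSA and SUPERase IN. Biotin-eluted bound RNA was sequenced, and binding, R, is each oligo's normalized read abundance in the bound sample over that in input.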
row,Binder,binding signal
1,B1,0.745 R (bound/input frequency ratio)
2,B2,1.02 R (bound/input frequency ratio)
3,B3,0.142 R (bound/input frequency ratio)
4,B4,0.294 R (bound/input frequency ratio)
5,B5,1.41 R (bound/input frequency ratio)
6,B6,0.306 R (bound/input frequency ratio)
7,B7,0.319 R (bound/input frequency ratio)
8,B8,3.98 R (bound/input frequency ratio)
9,B9,1.47 R (bound/input frequency ratio)
10,B10,5.19 R (bound/input frequency ratio)
11,B11,2.52 R (bound/input frequency ratio)
12,B12,4.79 R (bound/input frequency ratio)
13,B13,6.51 R (bound/input frequency ratio)
14,B14,0.829 R (bound/input frequency ratio)
15,B15,6.54 R (bound/input frequency ratio)
16,B16,6.66 R (bound/input frequency ratio)
